Results published in PubChem BioAssay AID651558 (National Center for Advancing Translational Sciences (NCATS), 2012).
In all, about 1,200 compounds went through this assay and about 480 (40%) were called active. Roughly 29% stayed inconclusive and do not appear here. Some of the results follow. A number with no mark means an inactive call. The call rests on the fitted dose curve; in most records, active means well fitted inhibition curve with a large enough effect; inconclusive means small, poorly fitted or top-dose-only effect; inactive means no such curve, though single readings can be large or run the other way.
On the % scale 0 is the no-effect control and ±100 the full control effect; potency means the concentration at half of the fitted maximal effect.

Test: qHTS Assay to Find Inhibitors of Chronic Active B-Cell Receptor Signaling: Hit Validation in Primary Screen; further: nearly all actives have a fitted effect of over 75% in size
Conditions: ABC-DLBCL IkB-luc/CBR ratio luminescence, 4 h; series mostly up to 46.1 µM; activity change, negative = inhibition: at the top concentration
Source text: Diffuse large B-cell lymphoma (DLBCL) is the most common category of non-Hodgkin lymphoma, with ~20,000 new cases per year in the United States. DLBCL should be regarded as a collection of different neoplasms. Microarray gene expression analysis has defined two principal types of DLBCL, named for their similarity to normal B cell stages or activation states: a germinal center B-cell (GCB) type, and an activated B-cell (ABC) type. In ABC-DLBCL, a constitutive high-level activity of the NF-kappaB family of transcription factors has been observed (1) and NF-kappaB target genes are more highly expressed in ABC primary tumors than in GCB tumors. Functional studies have shown a constitutive high-level activity of the IkappaB (inhibitor of kappa-B) kinase (IKK) complex. […] Further analysis of DLBCL primary tumors for NF-kappaB target gene expression imply that although CARD11 is required for constitutive IKK activity in all ABC-DLBCL lines, mutations in CARD11 may be the root cause of IKK activation only in lines or tumors with such mutations. In other words, CARD11 mutations may explain NF-kappaB activation in only 10% of ABC-DLBCL cases. […] This process has been termed 'chronic active BCR signaling' (CABS). The goal of this screen is to find small-molecule inhibitors of the CABS pathway found in ABC-DLBCL lines using a cell-based assay that measures IkappaBalpa stability, which has already been extensively validated in the OCI-Ly3 line (PubChem AID:445; REF: 4). […] A cell-sensor assay for I-kappa-B-alpha stabilization has been developed. The assay uses green (CBG68) and red (CBR) emitting beetle luciferases [Chroma-GloTM developed by Promega Corp.] where the green luciferase is fused to IkappaBalpha and the red luciferase is present in its native state. Both luciferase genes are stably present in the TMD8 human ABC DLBCL cell line, but their expression is under the control of tetracycline-inducible promoters. Following the addition of doxycycline to induce expression of the luciferases, the green luminescence in control cultures rises only slowly because the CBG fusion partner IkappaBalpha is targeted by IKK activity for rapid degradation. In contrast, green luminescence rises rapidly in the presence of proteasome inhibitors or IKK inhibitors. The rise in red luminescence of CBR is not affected by proteasome or IKK inhibitors, and serves as normalization for cell number and nonspecific effects. Compounds were screened as a concentration-titration series that ranged from 46 uM to 3 nM. NIH Molecular Libraries Probe Production Network [MLPCN] NIH Chemical Genomics Center [NCGC] MLPCN Grant: R03 DA031086 PI Name: Dr. R. Eric Davis
Cells were seeded in 1536-well plates at 5000 cells/4uL in IMDM medium containing 0.5% FBS, w/o phenol red, 1% penicillin/streptomycin. Then, 23 nL of compounds or DMSO were delivered to each well using a pin tool. One uL 20ng/ml doxycycline was then dispensed into white solid 1536-well plates and the plates were incubated at 37C/5% C02 in a cell incubator for 4 hrs. Then 4 uL luminescent substrate mix (in-house prepared: 150 mM Tris-Cl, pH 7.6, 3 mM MgCl2, 1% Triton X-100, 5 mM DTT, 0.2 mM CoA, 0.15 mM ATP, 5 mM D-luciferin, final concentrations) was added to each well. The plate was incubated at r.t. for 10-15 min. The plates were measured on a ViewLux plate reader for green luminescence (540/20 nm filter) and red luminescence (618/8 nm filter). The green and red luminescent signals were corrected for red and green luminescence filter overlap using previously determined filter calibration constants (determined using the procedure outlined in the Promega Technical Manual; REF 4). The %Activity was determined from the ratio of corrected green/red luminescent values. MG132 were used as control. Green luminescent and ratio %Activity was determined by normalizing to the difference in signal between basal cells (0% Activity) and cells incubated with 10 uM of the proteasome inhibitor MG-132 (100% Activity). […]
In the case of COc1ccccc1OCCCN1C(=O)C(=O)c2cccc(C)c21, the “activity change, negative = inhibition” value is reported as -9.96%.
For CN(C)c1ccc(-c2nn3c(-c4ccccc4Cl)nnc3s2)cc1, the Potency was 2.91 µM (active).
For CCOc1cc(C(=O)N/N=C(\C)Cc2ccc(OC)cc2)cc(OCC)c1OCC, the “activity change, negative = inhibition” value was -7.54%.
With Cc1[nH]n(C(N)=S)c(=O)c1N=Nc1cccc(Cl)c1 the “activity change, negative = inhibition” value was -15.4%.
In the case of COc1cc2c(cc1OC)-c1cc(Nc3ccccc3C)nc(=O)n1CC2, the “activity change, negative = inhibition” value is reported as 55.9%.
For CCOC(=O)c1cnc(Nc2nc3ccccc3o2)nc1CSC(=S)N(CC)CC, the “activity change, negative = inhibition” value was -0.925%.
With C/C(CCC(C)C)=N\NC(=O)COc1ccccc1-c1ccccc1 the “activity change, negative = inhibition” value was -6.47%.
In the case of O=C(c1ccc(Cl)cc1)c1cc([N+](=O)[O-])ccc1N1CCOCC1, the Potency is reported as 5.8 µM (active).
For CNCc1ccccc1Sc1ccc(O)c(O)c1, the Potency was 23.1 µM (active).
For Cc1cc(C)cc(N2CC(O)=C(c3nc4ccccc4c(=O)[nH]3)C2=N)c1, the “activity change, negative = inhibition” value was -26%.
For CCOC(=O)CSC1=C(C#N)C(c2ccc(C)o2)CC(=O)N1 (configuration not stated), the Potency was 4.11 µM (active).
With CCOc1ccc(S(=O)(=O)N(CC(=O)NN=C2CCN(C)CC2)c2ccc(C)cc2)cc1 the “activity change, negative = inhibition” value was -1.14%.
With NCCNC(=O)Cc1ccc(NC(=O)Cc2ccc(Nc3ncnc4c3ncn4[C@@H]3O[C@H](CO)[C@@H](O)[C@H]3O)cc2)cc1 the Potency was 0.461 µM (active).
In the case of CCC(=O)Nc1nonc1-c1nc2ccccc2n1Cc1cccc2ccccc12, the Potency is reported as 2.91 µM (active).
In the case of O=C(N/N=C/c1ccc([N+](=O)[O-])o1)c1cc(-c2ccc(-c3ccccc3)cc2)nc2ccccc12, the Potency is reported as 4.61 µM (active).
For O=C(OCC(O)CO)c1ccccc1Nc1ccnc2cc(Cl)ccc12 (configuration not stated), the Potency was 20.6 µM (active).
With COc1ccc(/C=C/C(=O)c2cc(F)ccc2OC(=O)c2ccccc2C)cc1OC the Potency was 1.3 µM (active).
In the case of O=C(Nc1nc2c(F)cc(F)cc2s1)c1ccccn1, the Potency is reported as 13 µM (active).
In the case of CCOc1ccccc1NS(=O)(=O)c1ccc(-c2cnc(C3CC3)o2)cc1, the Potency is reported as 0.82 µM (active).
In the case of CCOc1ccccc1C1CC(=O)Nc2cc3c(cc21)OCCO3 (configuration not stated), the Potency is reported as 10.3 µM (active).
In the case of CC(/C=N/NC(=O)c1cc(-c2ccccc2)nc2ccccc12)=C\c1ccco1, the Potency is reported as 5.8 µM (active).
With C=CCn1c(O)c(N=NC(=S)Nc2ccccc2F)c2cc(S(=O)(=O)N3CCOCC3)ccc21 the “activity change, negative = inhibition” value was 27.2%.
With Cc1ccc(C(=O)c2cc([N+](=O)[O-])ccc2N2CCCCC2)c(C)c1 the Potency was 1.03 µM (active).
In the case of O=C(Oc1c(CN2CCOCC2)cc(Cl)c2cccnc12)c1ccccc1Cl, the “activity change, negative = inhibition” value is reported as -4.71%.
In the case of COCCNC(=S)N/N=C(\C)c1ccccc1F, the “activity change, negative = inhibition” value is reported as -7.26%.
In the case of CCOc1ncccc1C(=O)N1CCN(c2cc(Cl)ccc2C)CC1, the Potency is reported as 8.2 µM (active).
In the case of CCCCC(=O)O[C@]1(C(=O)CO)CC[C@H]2[C@@H]3CCC4=CC(=O)CC[C@]4(C)[C@H]3[C@@H](O)C[C@@]21C, the “activity change, negative = inhibition” value is reported as -25.2%.
